Values joined by “and” are separate entries in the source; they are usually repeats but may differ in a detail not shown here. Identical values can stand only once. Inconclusive results are not listed. Active and inactive are the calls of the source. How the source made its calls, unless noted: active means hit-call score of the fitted dose curve at least 0.9, where 1 is the maximum; inconclusive means response in the unintended direction; inactive means score below 0.9.
Key:
[1] = target: rat Peripheral-type Benzodiazepine Receptor (PBR), Tspo (gene 24230) (UniProt P16257); assay: NVS_MP_rPBR: NovaScreen (NVS) Membrane Protein Assay for rat Peripheral-type Benzodiazepine Receptor (PBR) (AID 2283335)
Outline: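 Single-concentration duplicate screening at 25 uM preceded concentration-series retesting of actives. Binding of a specific radioligand to rat kidney membrane PBR was read by filtration radiodetection after 1 h, with plate-wise positive and negative controls.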

[2] = target: Small conductance calcium-activated potassium channel protein 1 (Rattus norvegicus) (UniProt P70606); assay: NVS_IC_rKCaCh: NovaScreen (NVS) Ion Channel Assay for rat Potassium Channel, Ca2+ Act., VI (KCaCh) (AID 2283336)
Outline: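 Filter-based scintillation counting of radioligand bound to rat forebrain membrane preparations, measured 1 h after compound addition. Primary screen used 25 uM in duplicate, with concentration-response follow-up; signal decrease relative to DMSO marks activity.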

[3] = target: Voltage-gated inwardly rectifying potassium channel KCNH2 (Homo sapiens) (UniProt Q12809); assay: NVS_IC_hKhERGCh: NovaScreen (NVS) Ion Channel Assay for human Potassium Channel ERG (KhERGCh) (AID 2283333)
Outline: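 Membranes from CHO cells expressing human ERG; displacement of radioligand measured by filtration and scintillation after 0.75 h. Single-concentration duplicate screen at 25 uM, then concentration-response for actives; DMSO baseline.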

[4] = NVS_IC_rCaBTZCHL: NovaScreen (NVS) Ion Channel Assay for Calcium Channel, Type L, Benzothiazepine Site (CaBTZCHL) (AID 2283337)
Outline: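 Benzothiazepine-site binding was assessed in a tissue-derived, cell-free rat cortical membrane system. After 1.5 h exposure, radioactivity retained on filters was quantified by scintillation; positive and negative controls accompanied every plate.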

[5] = target: rat Glutamate, MK-801 Agonist Site (GluNMDA_MK801), Grin1 (gene 24408) (UniProt P35439); assay: NVS_LGIC_rGluNMDA_MK801_Agonist: NovaScreen (NVS) Ligand-Gated Ion Channel Assay for rat Glutamate, MK-801 Agonist Site (GluNMDA_MK801) (AID 2283340)
Outline: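 Rat forebrain membrane preparation; MK-801-site radioligand binding read by filtration and scintillation after 1.5 h. Single-point 25 uM duplicate screen, followed by singleton concentration series to 50 uM max; DMSO baseline.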

[6] = target: rat Glycine Receptor, Strychnine-sensitive (GlyRStrySens), Glra1 (gene 25674) (UniProt P07727); assay: NVS_LGIC_rGlyRStrySens: NovaScreen (NVS) Ligand-Gated Ion Channel Assay for rat Glycine Receptor, Strychnine-sensitive (GlyRStrySens) (AID 2283341)
Experimental: (§1) NVS_LGIC_rGlyRStrySens is a biochemical, single-readout assay that uses extracted gene-proteins from Rat spinal cord membranes in a tissue-based cell-free assay. Measurements were taken 1 hour after chemical dosing in a 48-well plate.NVS_LGIC_rGlyRStrySens is one of one assay component(s) measured or calculated from the NVS_LGIC_rGlyRStrySens assay. It is designed to make measurements of radioligand binding, a form of binding reporter, as detected with scintillation counting signals by Filter-based radiodetection technology.Data from the assay component NVS_LGIC_rGlyRStrySens was analyzed into 1 assay endpoint. This assay endpoint, NVS_LGIC_rGlyRStrySens, was analyzed in the positive analysis fitting direction relative to DMSO as the negative control and baseline of activity. Using a type of binding reporter, loss-of-signal activity can be used to understand changes in the binding as they relate to the gene Glra1. Furthermore, this assay endpoint can be referred to as a primary readout, because the performed assay has only produced 1 assay endpoint. To generalize the intended target to other relatable targets, this assay endpoint is annotated to the ion channel intended target family, where the subfamily is ligand-gated ion channel.
(§2) Binding assays used specific radioligands (tritiated, iodinated) with non-radioactive competitive displacement ligands in agonist or antagonist protocols (as indicated) and various reference compounds and inhibitors to titrate specific binding to receptors and transporters. Most enzyme assays (CYPs, kinases, phosphatases, proteases, HDACs) used recombinant protein and specific substrates (fluorescence mostly, some colorimetric and radioactive) and inhibitors, followed by a biochemical separation of substrate and product. All assays for the biochemical HTS were initially run in duplicate at a single concentration (10 uM for CYP450 assays and 25 uM for all others). […]

[7] = test system: guinea pig Histamine Receptor (H2), gene 100729734; assay: NVS_GPCR_gH2: NovaScreen (NVS) G Protein-Coupled Receptor Assay for guinea pig Histamine Receptor (H2) (AID 2283342)
Outline: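 Guinea pig striatal membrane preparation with specific radioligand; bound counts measured by filtration and scintillation 1 h post-dosing, DMSO as baseline. Chemicals passing a 25 uM duplicate screen were titrated to a 50 uM maximum.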

NCBI gene 100848466 = assay: NVS_NR_bPR: NovaScreen (NVS) Nuclear Receptor Binding Assay for bovine Progextron Receptor (PR) (AID 2283343);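 on AC50: actives lower bound radioligand signal below DMSO meaning displacement of the label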
Outline: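 Scintillation counts of bound radioligand were read 18 hours after chemical addition to membranes extracted from bovine uterus. Displacement was scored as loss of signal relative to DMSO controls. Screening began at 25 uM in duplicate.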

[8] = target: Glutamate receptor ionotropic, kainate 1 (Rattus norvegicus) (UniProt P22756); assay: NVS_IC_rKAR: NovaScreen (NVS) Ion Channel Assay for rat Kainic Acid Receptors (KAR) (AID 2283334; active means hit-call score of the fitted dose curve at least 0.9, where 1 is the maximum; inactive means score below 0.9)
Experimental: as §1, with “NVS_IC_rKAR” for “NVS_LGIC_rGlyRStrySens”, “forebrain” for “spinal cord”, “plate.NVS_IC_rKAR” for “plate.NVS_LGIC_rGlyRStrySens”, “NVS_IC_rKAR,” for “NVS_LGIC_rGlyRStrySens,”, “Grik1.” for “Glra1.”
as §2

[9] = target: bovine Gamma-Aminobutyric Acid Type A Receptor Agonist (GABAR Agonist), GABRA1 (gene 780973) (UniProt P08219); assay: NVS_LGIC_bGABAR_Agonist: NovaScreen (NVS) Ligand-Gated Ion Channel Assay for bovine Gamma-Aminobutyric Acid Type A Receptor Agonist (GABAR Agonist) (AID 2283338)
Outline: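 Radioligand binding to bovine cerebellar membranes in agonist format, read by filter-based scintillation counting after 1 h. Primary screen in duplicate at 25 uM, with actives followed in concentration series. Gain of signal versus DMSO.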

bovine Gamma-Aminobutyric Acid Type A Receptor Agonist (GABAR Agonist), GABRA1 (gene 780973), sequence (P08219 whole entry, looked up): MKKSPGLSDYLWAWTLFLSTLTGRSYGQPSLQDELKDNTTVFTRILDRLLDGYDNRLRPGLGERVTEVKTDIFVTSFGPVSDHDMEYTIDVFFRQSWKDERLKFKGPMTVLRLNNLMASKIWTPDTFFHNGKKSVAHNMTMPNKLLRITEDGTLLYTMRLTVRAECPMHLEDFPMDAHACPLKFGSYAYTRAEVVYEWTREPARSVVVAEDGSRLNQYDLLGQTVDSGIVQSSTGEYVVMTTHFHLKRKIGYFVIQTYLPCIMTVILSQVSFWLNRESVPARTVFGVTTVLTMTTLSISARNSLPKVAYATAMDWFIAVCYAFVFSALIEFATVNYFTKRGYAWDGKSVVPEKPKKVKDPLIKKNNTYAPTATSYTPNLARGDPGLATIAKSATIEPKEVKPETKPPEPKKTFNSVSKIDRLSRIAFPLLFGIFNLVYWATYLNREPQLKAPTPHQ
Voltage-gated inwardly rectifying potassium channel KCNH2 (Homo sapiens), sequence (Q12809 whole entry, looked up): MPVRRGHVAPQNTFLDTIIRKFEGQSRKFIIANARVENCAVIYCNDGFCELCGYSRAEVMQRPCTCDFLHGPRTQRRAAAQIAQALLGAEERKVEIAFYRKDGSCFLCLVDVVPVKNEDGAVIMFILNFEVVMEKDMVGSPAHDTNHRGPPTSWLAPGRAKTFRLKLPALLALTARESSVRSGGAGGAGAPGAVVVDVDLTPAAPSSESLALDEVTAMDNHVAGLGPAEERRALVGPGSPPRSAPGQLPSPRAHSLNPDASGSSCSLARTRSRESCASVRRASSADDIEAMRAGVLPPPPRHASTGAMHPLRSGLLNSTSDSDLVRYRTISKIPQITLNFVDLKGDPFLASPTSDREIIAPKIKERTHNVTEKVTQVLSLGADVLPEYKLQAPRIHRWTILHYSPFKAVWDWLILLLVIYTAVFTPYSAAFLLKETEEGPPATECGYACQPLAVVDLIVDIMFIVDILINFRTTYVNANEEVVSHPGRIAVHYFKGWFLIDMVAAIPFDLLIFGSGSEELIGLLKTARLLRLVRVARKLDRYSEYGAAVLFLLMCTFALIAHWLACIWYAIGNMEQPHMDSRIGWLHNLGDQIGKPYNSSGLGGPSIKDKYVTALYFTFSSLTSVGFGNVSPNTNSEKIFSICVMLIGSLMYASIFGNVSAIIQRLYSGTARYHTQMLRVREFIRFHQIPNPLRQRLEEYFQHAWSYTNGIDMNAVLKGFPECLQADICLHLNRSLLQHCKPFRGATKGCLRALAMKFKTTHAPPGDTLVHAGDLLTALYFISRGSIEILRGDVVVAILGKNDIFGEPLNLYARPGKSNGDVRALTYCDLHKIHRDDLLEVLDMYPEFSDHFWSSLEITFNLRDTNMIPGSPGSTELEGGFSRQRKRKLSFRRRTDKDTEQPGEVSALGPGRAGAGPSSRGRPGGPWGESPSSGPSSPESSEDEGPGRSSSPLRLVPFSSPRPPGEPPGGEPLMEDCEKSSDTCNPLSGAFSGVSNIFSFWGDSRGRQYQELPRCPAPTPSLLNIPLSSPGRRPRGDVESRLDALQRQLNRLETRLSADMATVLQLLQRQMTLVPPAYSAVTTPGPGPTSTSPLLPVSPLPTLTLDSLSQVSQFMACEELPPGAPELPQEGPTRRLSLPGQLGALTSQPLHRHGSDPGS
rat Peripheral-type Benzodiazepine Receptor (PBR), Tspo (gene 24230), sequence (P16257 whole entry, looked up): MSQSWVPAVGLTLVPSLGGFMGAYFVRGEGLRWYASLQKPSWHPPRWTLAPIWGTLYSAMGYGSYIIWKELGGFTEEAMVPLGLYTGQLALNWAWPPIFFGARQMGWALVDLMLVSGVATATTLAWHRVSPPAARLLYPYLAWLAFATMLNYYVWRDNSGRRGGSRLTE
Small conductance calcium-activated potassium channel protein 1 (Rattus norvegicus), sequence (P70606 whole entry, looked up): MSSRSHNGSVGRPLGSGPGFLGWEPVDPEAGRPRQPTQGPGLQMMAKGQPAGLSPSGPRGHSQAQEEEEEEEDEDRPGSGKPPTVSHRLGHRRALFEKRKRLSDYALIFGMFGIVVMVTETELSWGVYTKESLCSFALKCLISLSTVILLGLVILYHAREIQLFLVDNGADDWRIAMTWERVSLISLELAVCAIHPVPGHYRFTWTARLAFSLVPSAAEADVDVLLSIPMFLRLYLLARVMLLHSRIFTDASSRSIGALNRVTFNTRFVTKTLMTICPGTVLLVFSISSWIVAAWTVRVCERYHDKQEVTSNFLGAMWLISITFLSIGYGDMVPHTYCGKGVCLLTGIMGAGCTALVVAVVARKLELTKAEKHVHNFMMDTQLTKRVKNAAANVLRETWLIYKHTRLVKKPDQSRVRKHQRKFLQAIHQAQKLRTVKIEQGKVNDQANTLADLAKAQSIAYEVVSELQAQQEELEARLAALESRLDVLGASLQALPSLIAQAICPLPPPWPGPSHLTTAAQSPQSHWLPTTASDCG
Glutamate receptor ionotropic, kainate 1 (Rattus norvegicus), sequence (P22756 whole entry, looked up): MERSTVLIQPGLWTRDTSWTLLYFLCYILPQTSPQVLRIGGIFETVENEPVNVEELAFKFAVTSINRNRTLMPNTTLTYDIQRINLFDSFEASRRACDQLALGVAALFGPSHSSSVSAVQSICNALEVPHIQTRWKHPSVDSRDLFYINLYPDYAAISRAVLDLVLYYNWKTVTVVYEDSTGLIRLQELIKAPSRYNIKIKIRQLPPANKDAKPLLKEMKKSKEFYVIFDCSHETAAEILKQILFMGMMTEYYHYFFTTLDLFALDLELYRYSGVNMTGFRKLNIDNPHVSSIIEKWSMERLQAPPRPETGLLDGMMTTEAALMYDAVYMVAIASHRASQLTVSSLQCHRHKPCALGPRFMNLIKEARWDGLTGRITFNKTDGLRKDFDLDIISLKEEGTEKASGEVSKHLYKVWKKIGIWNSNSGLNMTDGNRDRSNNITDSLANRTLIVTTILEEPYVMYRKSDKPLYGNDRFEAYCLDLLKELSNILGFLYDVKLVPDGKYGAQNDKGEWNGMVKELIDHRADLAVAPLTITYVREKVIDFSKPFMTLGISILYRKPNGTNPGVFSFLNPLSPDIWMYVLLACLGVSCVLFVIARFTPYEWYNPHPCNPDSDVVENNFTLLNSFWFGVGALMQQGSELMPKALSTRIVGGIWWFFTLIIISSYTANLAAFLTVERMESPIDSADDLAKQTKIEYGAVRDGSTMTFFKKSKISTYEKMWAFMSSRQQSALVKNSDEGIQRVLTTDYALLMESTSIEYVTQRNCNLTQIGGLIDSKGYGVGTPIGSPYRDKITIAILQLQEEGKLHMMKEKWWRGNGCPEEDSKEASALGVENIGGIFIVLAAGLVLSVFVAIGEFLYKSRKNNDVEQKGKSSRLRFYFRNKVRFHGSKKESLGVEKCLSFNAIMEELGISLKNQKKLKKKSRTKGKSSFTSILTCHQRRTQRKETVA
rat Glycine Receptor, Strychnine-sensitive (GlyRStrySens), Glra1 (gene 25674), sequence (P07727 whole entry, looked up): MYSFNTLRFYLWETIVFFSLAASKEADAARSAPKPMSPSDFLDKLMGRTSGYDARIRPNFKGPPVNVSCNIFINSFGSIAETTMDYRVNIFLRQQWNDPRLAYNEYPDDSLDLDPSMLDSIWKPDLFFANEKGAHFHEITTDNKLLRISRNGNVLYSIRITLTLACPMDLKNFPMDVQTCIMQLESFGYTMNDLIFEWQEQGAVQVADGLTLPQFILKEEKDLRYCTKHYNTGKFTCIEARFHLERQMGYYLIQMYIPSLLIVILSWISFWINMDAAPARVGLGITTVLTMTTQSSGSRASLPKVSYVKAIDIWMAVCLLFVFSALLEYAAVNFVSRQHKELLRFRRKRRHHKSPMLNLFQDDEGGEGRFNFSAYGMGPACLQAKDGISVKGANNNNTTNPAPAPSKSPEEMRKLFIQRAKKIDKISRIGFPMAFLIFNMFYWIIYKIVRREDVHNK

## OC12N=C(c3ccccc3)SC1Cc1cc(Cl)ccc12 (configuration not stated)
[1]
  AC50: 6.16 µM (active)
[2]
  outcome: inactive

## CC(C)(O)c1ccc(CNC(=O)c2cccnc2Oc2ccc3nonc3c2)cc1
[1]
  AC50: 7.64 µM (active)

## COc1ccc2cc(S(=O)(=O)N[C@H](CC(=O)N[C@H](Cc3ccc(CN4[C@H](C)CCC[C@@H]4C)cc3)C(=O)N(C)C(C)C)c3ccc4c(c3)OCO4)ccc2c1
[3]
  AC50: 1.21 µM (active)
[2]
  outcome: inactive
[4]
  AC50: 3.52 µM (active)
[5]
  outcome: inactive
[6]
  AC50: 0.128 µM (active)
[7]
  AC50: 20.5 µM (active)

## CC/C(=C(/CC)c1ccc(O)cc1)c1ccc(O)cc1
[1]
  AC50: 20.8 µM (active) and 25 µM (active) and 1.49 µM (active)
[4]
  AC50: 12.4 µM (active)
NCBI gene 100848466
  AC50: 9.68 µM (active)

## Cc1oc2c(NC(=O)c3c(Cl)cccc3Cl)cccc2c1C(C)(C)O
[1]
  AC50: 2.5 µM (active)

## Cc1c2ccccc2c(C)c2c1ccc1ccccc12
[1]
  AC50: 1.69 µM (active)
NCBI gene 100848466
  AC50: 9.4 µM (active)

## CC[C@H](NC(=O)c1cc(F)ccc1NS(=O)(=O)c1cccc2cccnc12)c1ccccc1
[1]
  AC50: 0.0869 µM (active)

## NC(=O)c1nc(-c2cccc(-c3cc(F)ccc3OCC(F)(F)C(F)(F)F)c2)n[nH]1
[1]
  AC50: 5.7 µM (active)

## CCCCCCCCN(C)CCCCCCCC
[3]
  outcome: inactive
[8]
  outcome: inactive
[4]
  outcome: inactive
[7]
  AC50: 14.5 µM (active)

## CCCCCCCCCCCC[N+](C)(C)C
[3]
  AC50: 10.2 µM (active)
[4]
  AC50: 12.2 µM (active)
[7]
  AC50: 19.6 µM (active)

## c1ccc(C[n+]2cccc3ccccc32)cc1
[5]
  outcome: inactive
[7]
  AC50: 25 µM (active)

## CCN(CC)C(=O)c1cc(S(=O)(=O)Cc2ccccc2)c(N2CCC(c3ccccc3)CC2)cc1N(CC)CCN(C)C
[3]
  AC50: 6.17 µM (active)
[4]
  AC50: 0.214 µM (active)
[9]
  outcome: inactive
[7]
  AC50: 2.84 µM (active)

## Cc1cc(F)ccc1-c1cc(N2CC[C@@H](O)[C@H]2CO)ncc1N(C)C(=O)C(C)(C)c1cc(C(F)(F)F)cc(C(F)(F)F)c1
[3]
  AC50: 7.95 µM (active)
[4]
  outcome: inactive
[7]
  outcome: inactive
NCBI gene 100848466
  AC50: 11.3 µM (active)

## Clc1cc(Cl)c2c(c1)N=C1CCCCCN1C2
[4]
  outcome: inactive
[7]
  AC50: 1.85 µM (active)

## Cc1occc1C(=O)Nc1ccc(C(=O)N2CCC(F)(F)/C(=C\C(=O)N3CCC(N4CCCCC4)CC3)c3ccccc32)cc1
[4]
  AC50: 5.12 µM (active)
[7]
  outcome: inactive

## CCCCOC(=O)CC(CC(=O)OCCCC)(OC(C)=O)C(=O)OCCCC
[1]
  outcome: inactive

## Cc1cccc2ccccc12
[9]
  outcome: inactive

## O=C1O[C@H]([C@@H](O)CO)C(O)=C1O
[9]
  outcome: inactive

## CCCCCCCCOC(=O)c1cc(O)c(O)c(O)c1
[1]
  AC50: 2.82 µM (active)
NCBI gene 100848466
  outcome: inactive

## CCOC(=O)O[C@H](C)OC(=O)c1ccc2c(c1)cc(C(=O)NC1CCN(C(C)C)CC1)n2Cc1cc(-c2ccc(Cl)s2)on1
[3]
  AC50: 0.925 µM (active)
[4]
  AC50: 9.12 µM (active)
[9]
  AC50: 11.8 µM (active)
[7]
  AC50: 13.3 µM (active)
